Source: the supplement of paper PMC11732987, “Enantioselective OTUD7B fragment discovery through chemoproteomics screening and high-throughput optimisation” (Communications Chemistry, 2025)

How the values were obtained:
Assay in all cases: log2 ratio of Biotin-Ahx-Ub-VS probe labelling (fragment/DMSO); higher = less target engagement (more negative = stronger competition), active = hit call of the paper (q ≤ 0.05, log2 ratio ≤ -1)
Settings in all cases: compound concentration: 200 uM; treatment time: 3 h
[1] = target: USP34 (UniProt Q70CQ2)
Chain of USP34 (Q70CQ2 whole entry, the tested form may be a part): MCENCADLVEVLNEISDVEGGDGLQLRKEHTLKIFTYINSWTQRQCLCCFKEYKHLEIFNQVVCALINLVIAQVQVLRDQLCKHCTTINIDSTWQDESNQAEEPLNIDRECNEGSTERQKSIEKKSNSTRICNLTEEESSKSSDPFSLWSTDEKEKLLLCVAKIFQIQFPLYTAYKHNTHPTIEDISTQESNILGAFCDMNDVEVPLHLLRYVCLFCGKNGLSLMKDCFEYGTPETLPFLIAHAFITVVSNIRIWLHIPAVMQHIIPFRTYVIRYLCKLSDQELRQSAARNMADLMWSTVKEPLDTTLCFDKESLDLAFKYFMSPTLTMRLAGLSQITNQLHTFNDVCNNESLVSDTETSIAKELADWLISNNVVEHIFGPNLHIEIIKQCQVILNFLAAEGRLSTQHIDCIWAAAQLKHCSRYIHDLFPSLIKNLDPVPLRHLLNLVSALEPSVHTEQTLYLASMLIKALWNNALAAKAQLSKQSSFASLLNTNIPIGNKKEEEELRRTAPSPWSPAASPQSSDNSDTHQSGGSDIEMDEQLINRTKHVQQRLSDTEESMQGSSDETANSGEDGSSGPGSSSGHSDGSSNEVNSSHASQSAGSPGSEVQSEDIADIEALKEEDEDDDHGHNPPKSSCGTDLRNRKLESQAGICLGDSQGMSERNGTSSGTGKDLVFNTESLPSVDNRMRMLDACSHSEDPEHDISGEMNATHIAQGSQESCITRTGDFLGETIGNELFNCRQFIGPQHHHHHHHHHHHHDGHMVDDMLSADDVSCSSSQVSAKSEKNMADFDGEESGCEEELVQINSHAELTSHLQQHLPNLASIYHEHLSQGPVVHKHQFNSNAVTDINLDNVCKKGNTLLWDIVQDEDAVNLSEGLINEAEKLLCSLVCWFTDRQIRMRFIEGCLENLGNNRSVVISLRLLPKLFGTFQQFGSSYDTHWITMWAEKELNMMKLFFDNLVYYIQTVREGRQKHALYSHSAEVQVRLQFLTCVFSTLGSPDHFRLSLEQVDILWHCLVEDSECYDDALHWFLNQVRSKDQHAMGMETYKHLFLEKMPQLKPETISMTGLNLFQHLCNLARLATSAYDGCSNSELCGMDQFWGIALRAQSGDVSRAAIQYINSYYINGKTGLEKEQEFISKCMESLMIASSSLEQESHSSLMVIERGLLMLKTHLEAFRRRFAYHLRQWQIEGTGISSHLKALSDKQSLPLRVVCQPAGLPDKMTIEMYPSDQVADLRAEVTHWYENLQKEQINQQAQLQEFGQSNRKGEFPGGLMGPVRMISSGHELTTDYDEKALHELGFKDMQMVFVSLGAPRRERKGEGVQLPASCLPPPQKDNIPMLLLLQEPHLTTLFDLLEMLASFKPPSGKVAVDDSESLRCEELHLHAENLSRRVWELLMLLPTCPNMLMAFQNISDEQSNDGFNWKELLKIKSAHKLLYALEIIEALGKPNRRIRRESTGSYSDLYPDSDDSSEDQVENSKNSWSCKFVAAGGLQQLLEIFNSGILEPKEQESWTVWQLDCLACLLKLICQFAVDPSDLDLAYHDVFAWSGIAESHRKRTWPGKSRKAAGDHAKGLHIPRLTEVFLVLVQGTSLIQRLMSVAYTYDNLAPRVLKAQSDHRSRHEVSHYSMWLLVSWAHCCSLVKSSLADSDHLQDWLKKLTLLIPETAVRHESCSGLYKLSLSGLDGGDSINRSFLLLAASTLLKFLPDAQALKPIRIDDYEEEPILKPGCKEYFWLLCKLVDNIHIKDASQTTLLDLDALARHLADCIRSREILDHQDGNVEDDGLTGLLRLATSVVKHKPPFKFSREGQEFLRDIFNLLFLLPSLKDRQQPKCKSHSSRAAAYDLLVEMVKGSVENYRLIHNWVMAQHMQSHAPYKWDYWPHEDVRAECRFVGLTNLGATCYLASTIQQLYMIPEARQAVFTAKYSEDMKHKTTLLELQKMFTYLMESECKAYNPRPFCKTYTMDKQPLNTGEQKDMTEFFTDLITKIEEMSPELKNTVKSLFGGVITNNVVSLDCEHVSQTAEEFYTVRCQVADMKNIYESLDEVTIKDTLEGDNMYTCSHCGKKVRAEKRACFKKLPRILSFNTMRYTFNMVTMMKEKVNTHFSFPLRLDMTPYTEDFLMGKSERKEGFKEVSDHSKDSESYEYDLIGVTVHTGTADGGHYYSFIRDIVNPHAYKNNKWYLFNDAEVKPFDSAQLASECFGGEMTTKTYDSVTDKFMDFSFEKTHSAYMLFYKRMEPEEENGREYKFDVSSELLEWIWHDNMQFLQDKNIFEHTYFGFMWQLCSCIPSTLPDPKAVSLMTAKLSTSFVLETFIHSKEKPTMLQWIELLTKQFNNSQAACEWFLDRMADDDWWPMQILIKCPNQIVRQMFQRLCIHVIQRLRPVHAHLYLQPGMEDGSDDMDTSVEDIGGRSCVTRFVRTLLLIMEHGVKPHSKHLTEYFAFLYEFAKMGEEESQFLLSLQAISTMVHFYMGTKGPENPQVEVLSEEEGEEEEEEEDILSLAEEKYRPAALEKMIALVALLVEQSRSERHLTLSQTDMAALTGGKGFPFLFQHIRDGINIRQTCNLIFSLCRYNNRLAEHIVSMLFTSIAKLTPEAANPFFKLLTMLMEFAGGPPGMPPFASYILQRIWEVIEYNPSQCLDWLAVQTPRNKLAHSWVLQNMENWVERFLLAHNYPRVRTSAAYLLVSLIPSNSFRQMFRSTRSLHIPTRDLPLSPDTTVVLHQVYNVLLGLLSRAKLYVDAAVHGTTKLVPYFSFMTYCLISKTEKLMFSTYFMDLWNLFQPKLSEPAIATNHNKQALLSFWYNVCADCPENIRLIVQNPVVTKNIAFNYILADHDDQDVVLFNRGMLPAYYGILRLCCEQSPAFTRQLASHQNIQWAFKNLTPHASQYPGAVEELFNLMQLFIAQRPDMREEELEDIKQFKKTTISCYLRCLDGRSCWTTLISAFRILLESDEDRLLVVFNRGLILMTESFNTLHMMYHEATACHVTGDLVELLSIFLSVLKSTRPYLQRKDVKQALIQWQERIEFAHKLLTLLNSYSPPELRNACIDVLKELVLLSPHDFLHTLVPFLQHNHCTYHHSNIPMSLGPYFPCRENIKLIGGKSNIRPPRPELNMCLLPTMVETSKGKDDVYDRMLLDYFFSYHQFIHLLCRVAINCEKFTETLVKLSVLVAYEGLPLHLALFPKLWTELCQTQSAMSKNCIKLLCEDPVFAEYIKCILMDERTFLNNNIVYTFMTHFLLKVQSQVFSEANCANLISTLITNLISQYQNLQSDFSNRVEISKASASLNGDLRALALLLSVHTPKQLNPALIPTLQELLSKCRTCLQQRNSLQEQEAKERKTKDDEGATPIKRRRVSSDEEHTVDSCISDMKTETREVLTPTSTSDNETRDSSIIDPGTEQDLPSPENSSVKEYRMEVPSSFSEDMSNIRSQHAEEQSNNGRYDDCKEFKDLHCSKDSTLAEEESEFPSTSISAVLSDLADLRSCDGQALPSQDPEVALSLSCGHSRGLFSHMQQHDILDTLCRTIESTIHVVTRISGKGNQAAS
Method in brief: (§1)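 HEK293T lysate in Tris/CHAPS/IGEPAL buffer with protease inhibitors (495 µg per sample) was given fragment at 200 µM or vehicle for 3 h, in triplicate. It then received Biotin-Ahx-Ub-VS at 0.5 µM final for 1 h. Labelled DUBs were NeutrAvidin-enriched, digested with LysC and trypsin, and run by diaPASEF LC-MS/MS. Values are average log2 fragment/vehicle ratios by unpaired t-test on global-median-normalised Spectronaut quantities of proteins with ≥2 unique peptides.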

[2] = target: T1, USP36 (UniProt Q9P275)
T1 sequence (whole entry): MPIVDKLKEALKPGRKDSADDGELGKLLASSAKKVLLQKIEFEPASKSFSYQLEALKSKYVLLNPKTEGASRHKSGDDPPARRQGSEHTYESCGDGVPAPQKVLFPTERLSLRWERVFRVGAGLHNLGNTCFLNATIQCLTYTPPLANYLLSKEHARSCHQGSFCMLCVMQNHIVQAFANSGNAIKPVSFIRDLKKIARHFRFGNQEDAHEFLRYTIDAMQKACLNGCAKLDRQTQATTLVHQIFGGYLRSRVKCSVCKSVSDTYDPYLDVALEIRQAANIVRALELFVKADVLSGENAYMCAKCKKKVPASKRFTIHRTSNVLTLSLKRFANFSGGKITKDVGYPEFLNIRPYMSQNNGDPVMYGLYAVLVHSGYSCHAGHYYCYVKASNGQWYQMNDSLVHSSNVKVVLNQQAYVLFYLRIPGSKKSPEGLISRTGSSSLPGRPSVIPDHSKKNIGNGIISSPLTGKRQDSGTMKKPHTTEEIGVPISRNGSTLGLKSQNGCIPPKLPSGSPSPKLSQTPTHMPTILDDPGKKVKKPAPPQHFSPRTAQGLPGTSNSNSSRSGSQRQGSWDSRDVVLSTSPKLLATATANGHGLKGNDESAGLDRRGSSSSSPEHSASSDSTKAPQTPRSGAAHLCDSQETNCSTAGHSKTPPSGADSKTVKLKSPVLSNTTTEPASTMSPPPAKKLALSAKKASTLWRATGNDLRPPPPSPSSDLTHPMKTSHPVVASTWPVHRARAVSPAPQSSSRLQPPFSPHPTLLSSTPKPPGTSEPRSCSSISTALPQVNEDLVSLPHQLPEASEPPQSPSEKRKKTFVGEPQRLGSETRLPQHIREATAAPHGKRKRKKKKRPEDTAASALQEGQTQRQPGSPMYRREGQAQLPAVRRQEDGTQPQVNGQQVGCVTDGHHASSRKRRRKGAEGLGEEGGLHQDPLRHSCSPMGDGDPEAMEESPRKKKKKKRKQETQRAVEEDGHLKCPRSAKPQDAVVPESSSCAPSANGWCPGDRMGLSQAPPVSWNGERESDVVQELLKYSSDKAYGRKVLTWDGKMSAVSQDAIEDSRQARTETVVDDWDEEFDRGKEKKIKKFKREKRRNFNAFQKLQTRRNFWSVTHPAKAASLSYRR
Method in brief: as §1

[3] = target: T2, USP38 (UniProt Q8NB14)
T2 sequence (whole entry): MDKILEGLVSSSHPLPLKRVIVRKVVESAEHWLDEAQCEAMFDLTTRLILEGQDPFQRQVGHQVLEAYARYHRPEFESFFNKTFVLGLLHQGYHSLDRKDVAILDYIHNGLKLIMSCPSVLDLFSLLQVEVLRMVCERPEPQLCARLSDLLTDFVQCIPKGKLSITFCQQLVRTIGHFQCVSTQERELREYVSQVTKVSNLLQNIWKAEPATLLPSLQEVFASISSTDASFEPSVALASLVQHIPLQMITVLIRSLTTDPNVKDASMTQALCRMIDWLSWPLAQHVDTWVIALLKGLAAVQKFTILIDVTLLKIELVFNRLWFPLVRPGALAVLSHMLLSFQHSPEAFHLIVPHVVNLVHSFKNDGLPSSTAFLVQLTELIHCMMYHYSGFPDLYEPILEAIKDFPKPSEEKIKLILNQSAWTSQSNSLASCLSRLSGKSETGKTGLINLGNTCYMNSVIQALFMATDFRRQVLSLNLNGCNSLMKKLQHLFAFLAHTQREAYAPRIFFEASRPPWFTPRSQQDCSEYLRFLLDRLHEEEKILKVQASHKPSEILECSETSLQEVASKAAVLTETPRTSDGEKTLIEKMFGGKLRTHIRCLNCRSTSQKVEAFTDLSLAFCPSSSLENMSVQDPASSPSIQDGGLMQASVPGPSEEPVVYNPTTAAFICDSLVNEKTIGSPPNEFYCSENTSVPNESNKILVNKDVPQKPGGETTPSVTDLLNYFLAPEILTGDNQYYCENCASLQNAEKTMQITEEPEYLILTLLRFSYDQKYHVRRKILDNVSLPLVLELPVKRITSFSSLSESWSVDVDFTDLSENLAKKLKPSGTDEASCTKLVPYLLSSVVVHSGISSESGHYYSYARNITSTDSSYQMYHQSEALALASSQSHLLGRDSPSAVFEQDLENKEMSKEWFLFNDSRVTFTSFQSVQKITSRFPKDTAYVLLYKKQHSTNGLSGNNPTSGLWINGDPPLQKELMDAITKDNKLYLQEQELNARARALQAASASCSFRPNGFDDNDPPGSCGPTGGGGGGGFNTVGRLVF
Method in brief: as §1

[4] = target: T3, USP39 (UniProt Q53GS9)
T3 sequence (whole entry): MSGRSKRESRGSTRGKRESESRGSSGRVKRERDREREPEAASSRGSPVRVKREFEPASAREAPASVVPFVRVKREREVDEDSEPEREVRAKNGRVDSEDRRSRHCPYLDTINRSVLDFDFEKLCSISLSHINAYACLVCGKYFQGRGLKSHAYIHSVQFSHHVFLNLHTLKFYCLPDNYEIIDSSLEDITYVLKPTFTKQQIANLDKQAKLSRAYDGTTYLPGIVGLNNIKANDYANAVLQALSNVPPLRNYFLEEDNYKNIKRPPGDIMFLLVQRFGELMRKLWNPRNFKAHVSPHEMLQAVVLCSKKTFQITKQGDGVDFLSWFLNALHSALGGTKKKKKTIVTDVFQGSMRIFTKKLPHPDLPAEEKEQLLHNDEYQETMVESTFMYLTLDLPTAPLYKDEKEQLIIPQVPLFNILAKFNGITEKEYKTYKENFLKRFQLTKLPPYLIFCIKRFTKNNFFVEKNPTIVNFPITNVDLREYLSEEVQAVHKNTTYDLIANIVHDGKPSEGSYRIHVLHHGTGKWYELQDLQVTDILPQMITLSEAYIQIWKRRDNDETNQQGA
Method in brief: as §1

[5] = target: T4, USP4 (UniProt Q13107)
T4 sequence (whole entry): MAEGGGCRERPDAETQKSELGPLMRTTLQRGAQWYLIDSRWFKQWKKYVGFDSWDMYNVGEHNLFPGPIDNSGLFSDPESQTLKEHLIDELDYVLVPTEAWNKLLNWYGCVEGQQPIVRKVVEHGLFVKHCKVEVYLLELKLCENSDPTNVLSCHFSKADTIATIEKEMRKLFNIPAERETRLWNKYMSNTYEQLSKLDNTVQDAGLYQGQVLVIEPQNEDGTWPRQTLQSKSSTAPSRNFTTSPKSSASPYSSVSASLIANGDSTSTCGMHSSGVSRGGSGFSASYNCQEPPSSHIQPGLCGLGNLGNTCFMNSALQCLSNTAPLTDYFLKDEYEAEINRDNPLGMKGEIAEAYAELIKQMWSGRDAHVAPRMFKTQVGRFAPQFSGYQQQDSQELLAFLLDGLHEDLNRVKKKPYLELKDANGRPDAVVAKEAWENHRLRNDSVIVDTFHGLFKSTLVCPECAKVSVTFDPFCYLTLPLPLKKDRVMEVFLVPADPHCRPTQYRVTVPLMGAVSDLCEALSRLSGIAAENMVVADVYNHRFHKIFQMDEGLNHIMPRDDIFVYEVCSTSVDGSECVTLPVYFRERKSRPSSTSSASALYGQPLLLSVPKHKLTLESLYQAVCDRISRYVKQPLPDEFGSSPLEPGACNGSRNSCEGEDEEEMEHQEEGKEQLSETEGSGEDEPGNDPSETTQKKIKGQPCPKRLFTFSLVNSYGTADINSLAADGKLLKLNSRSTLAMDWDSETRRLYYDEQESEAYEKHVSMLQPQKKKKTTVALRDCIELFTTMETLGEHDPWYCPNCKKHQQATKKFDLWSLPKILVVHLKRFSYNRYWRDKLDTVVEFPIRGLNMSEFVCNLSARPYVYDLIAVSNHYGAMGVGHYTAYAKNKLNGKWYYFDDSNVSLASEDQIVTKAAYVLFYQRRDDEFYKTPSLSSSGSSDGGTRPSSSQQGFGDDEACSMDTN
Method in brief: as §1

Measured: log2 ratio of Biotin-Ahx-Ub-VS probe labelling

Cc1noc(C)c1CNC(=O)CCl
inactive: [1] -0.584 | [2] -0.32 | [3] -0.547 | [4] 0.303 | [5] -0.608
